# Sampled rows, rich in hits. Any-hit rate of the full collection: about 9.2%.
# SMN2 splice up: enhancers of SMN2 splice variant expression | Potency, µM (top dose mostly 46.1 µM), inactives show at the top dose activity change, positive = activation, most hits filed as activators | actives 2.8% (n = 210,000) | HEK293 SMN2-luciferase splicing reporter, luminescence, 30-36 h | AID 1458; note: % of control where 0% means no effect; nearly all actives have a fitted effect of over 55% in size
#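 HEK293 cells carry an SMN2 […]–luciferase reporter in which exon 7 inclusion puts luciferase in frame. Cells were plated 10-12 h before compound addition, then incubated 30-36 h at 37C. ONE-Glo luminescence was read; sodium butyrate at 4.5 mM final served as control.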
# ELG1 DNA repair: blocks ELG1-dependent DNA repair in HEK293T cells; AID 504467; HEK293T ELG1-luciferase reporter, luminescence, 16 h; DNA damage induced by 5-fluorouridine; actives 2.3% (n = 330,000); Potency, µM (highest dose often 46.1 µM), for inactives: top-dose activity change, negative = inhibition, most hits filed as inhibitors; note: % is set by controls: 0 for no effect and ±100 for the full control effect; nearly all actives have a fitted effect of over 55% in size
#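 HEK293T cells expressing luciferase-tagged ELG1 (2,000/well) received 5-Fluorouridine plus compound or DMSO for 16 hr at 37 °C. Luciferase was read by ONE-Glo luminescence after 30 min at room temperature.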
# Rab9 promoter act: activators of Rab9 promoter. AID 485297. actives 2.8% (n = 320,000). Potency, µM (titrated, usually from 9.22 µM), for inactives: top-dose activation, negative = inhibition, usual class: activators. Huh7 Rab9 promoter-luciferase reporter, luminescence, 24 h; note: % of control where 0% means no effect; nearly all actives have a fitted effect of over 60% in size
#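 Huh7 cells stably carrying Rab9 promoter–luciferase reporter, plated 1500 cells/well, compound added after 2 h and incubated 24 h at 37 °C; luciferase luminescence then read after 10 min with detection reagent.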
# FLuc modulator: counter-screen for miR-21 project: firefly luciferase inhibitors or activators. P08659. purified FLuc, Km substrates, luminescence inhibition. Potency, µM (highest dose often 57.5 µM), for inactives: top-dose activity change, negative = inhibition, actives largely listed as inhibitors. actives 6.9% (n = 360,000). AID 588342;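 note: plate controls were vehicle for no effect and reference inhibitor for full effect; nearly all actives have a fitted effect of over 55% in size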
# Target sequence (P08659 whole entry, looked up): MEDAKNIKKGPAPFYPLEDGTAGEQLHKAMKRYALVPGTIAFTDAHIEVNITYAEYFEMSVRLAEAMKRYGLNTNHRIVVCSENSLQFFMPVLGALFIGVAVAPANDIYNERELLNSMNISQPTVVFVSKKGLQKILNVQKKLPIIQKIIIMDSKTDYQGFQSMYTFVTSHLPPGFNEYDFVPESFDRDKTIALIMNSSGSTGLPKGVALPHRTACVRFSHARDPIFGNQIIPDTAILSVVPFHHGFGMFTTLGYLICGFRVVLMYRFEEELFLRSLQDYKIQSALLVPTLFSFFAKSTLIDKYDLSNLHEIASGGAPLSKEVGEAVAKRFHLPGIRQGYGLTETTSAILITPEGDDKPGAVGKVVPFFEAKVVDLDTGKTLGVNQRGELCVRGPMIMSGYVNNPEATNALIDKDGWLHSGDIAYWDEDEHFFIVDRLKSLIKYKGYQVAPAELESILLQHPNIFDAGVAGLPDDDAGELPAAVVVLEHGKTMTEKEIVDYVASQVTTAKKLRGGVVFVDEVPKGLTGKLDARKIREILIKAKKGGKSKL
#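 Purified P. pyralis luciferase (10nM final) with 10uM D-luciferin and 10uM ATP (Km levels) in 50mM Tris acetate pH 7.5, 10mM Mg acetate, 0.01% Tween-20, 0.05% BSA; qHTS 6-point titration, ~60 µM downward; luminescence read.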
# NPC1 prom act: activators of NPC1 promoter | Huh7 NPC1 promoter luciferase reporter, 24 h | actives 2.4% (n = 320,000) | Potency, µM (highest dose often 9.22 µM), for inactives: at the top dose activation, most hits filed as activators; note: % of control where 0% means no effect; nearly all actives have a fitted effect of over 60% in size
#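 Readout is luciferase luminescence, reflecting NPC1 promoter activation in stably transfected Huh7 cells after 24 h compound exposure at 37 °C in reduced-serum medium with 10% FBS.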
# ELG1 genotoxic: induces genotoxicity in HEK293T cells with luciferase-tagged ELG1. HEK293T ELG1-luciferase reporter, luminescence, 16 h. Potency, µM (series often up to 46 µM), for the others: top-dose activity change, positive = activation, usual class: activators. actives 1.3% (n = 330,000). AID 504466; note: % of control where 0% means no effect; nearly all actives have a fitted effect of over 60% in size
#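 HEK293T cells expressing luciferase-tagged ELG1 were exposed to compound or DMSO vehicle for 16 hr at 37 °C and 5% CO2. Luciferase activity was then measured with ONE-Glo after 30 min at room temperature.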
# Numbers without * were called inactive; u = inconclusive; x = no result given. Calls come from the whole dose curve; as a rule, active = well fitted curve in the direction sought with a large enough effect; inconclusive = small, poorly fitted or top-dose-only effect, or another doubt; inactive = no such curve, though single readings can be large; an effect the other way counts as inactive or inconclusive. Potency is the fitted concentration of half-maximal effect.
SMILES,SMN2 splice up,ELG1 DNA repair,Rab9 promoter act,FLuc modulator,NPC1 prom act,ELG1 genotoxic
Cc1cc(=O)oc(C)c1C(=O)OCC(=O)c1ccc2ccccc2c1,-21%,u,12%,3.4µM*,15%,1%
COc1ccc(OC)c(Cc2nnc(CCC(=O)N3CCCCC3c3nccs3)o2)c1 (centres undefined),x,u,3.5µM*,24µM*,u,u
COc1ccc(C(=O)NCCn2ccc3ccccc32)cc1,13µM*,u,1.4µM*,11µM*,u,u
CC(C)c1cc(C(=O)N2CCCC(CCC(=O)N3CCN(c4ccccn4)CC3)C2)no1 (centres undefined),x,12µM*,-5%,-7%,-7%,-11%
O=c1c2ccccc2nc2c3ccccc3c(Cl)nn12,-65%,-2%,16%,-1%,-8%,3%
CCOc1ccc(CCNC(=O)c2cnc3c(-c4ccc(F)cc4)c(C)nn3c2C)cc1,x,x,x,-3%,x,x
Cc1ccc(-c2nc3ccc(Cl)cn3c2Nc2ccc3c(c2)OCCO3)o1,6%,x,x,-3%,x,x
Cc1cccc(OCCSc2nc(-c3cccs3)nc3cc(=O)[nH]n23)c1,x,x,x,15µM*,x,x
O=C(Cc1ccc(Br)cc1)OCC(=O)c1ccc2c(c1)OCCO2,16%,u,-2%,17µM*,-4%,4%
Cc1cc(/C=C(\C#N)C(=O)Nc2ccccc2)c(C)n1-c1ccc(F)cc1,2%,x,x,2.7µM*,x,x
CC(C)C(NC(=O)c1ccc(F)cc1)C(=O)Nc1cccnc1 (centres undefined),12%,2%,-3%,0%,-1%,0%
Cc1cc(/C=C(\C#N)C(=O)NC2CC2)c(C)[nH]1,11µM*,u,3.2µM*,12µM*,4µM*,u
CCc1ccccc1NC(=O)CN1CCN(C(=O)CNC(=O)c2ccc(-c3ccccc3)cc2)CC1,x,u,-1%,u,-8%,-12%
CCCCNc1ccc(-c2nc(-c3ccccc3)no2)cc1[N+](=O)[O-],x,x,x,3%,x,x
O=C(COc1ccc(Cl)cc1Cl)Nc1ccc(C(=O)Nc2ccccc2C(=O)O)cc1,x,0%,6%,-15%,7%,-17%
Cc1occc1C(=O)Nc1cc(C(C)(C)C)on1,14µM*,u,1.6µM*,6µM*,2.8µM*,5.2µM*
CC(=O)Oc1ccc(N(C(C)=O)S(=O)(=O)c2ccc(Cl)cc2)c2ccccc12,x,18µM*,0%,-10%,1%,-14%
N=C(N)SCc1ccc(Cl)cc1Cl,11%,10µM*,-19%,-3%,-5%,-2%
O=C(N1CCOCC1)n1nnc2ccccc21,15%,3%,-5%,-22%,-6%,-3%
Cc1cc(=O)oc(C)c1C(=O)OCC(=O)c1ccccc1,-8%,u,7%,u,10%,2%
COCCCNc1nc(-c2ccncc2)nc2ccccc12,15%,18µM*,-1%,-1%,-3%,3%
CC(C1CCN(Cc2nc(C3CC3)no2)CC1)N1CCOCC1 (centres undefined),-3%,10%,-2%,-1%,1%,2%
COc1ccc(O)c(/C=N/NC(=O)c2ccc(OCc3cccc(Br)c3)cc2)c1,-79%,3.7µM*,-41%,-1%,-31%,-5%
N#Cc1ccc(C(=O)NC(=S)N2CCN(C=O)CC2)cc1,x,12%,x,x,x,0%
NC(=O)c1ccccc1NC(=O)/C=C/c1ccccc1,u,u,1.8µM*,6µM*,u,u
COc1ccc(NC(=O)c2sc(SC)nc2N)cc1,13µM*,u,u,12µM*,u,18µM*
Cc1cc(NCCN2CCOCC2)n2nc(C)c(-c3ccc(Cl)cc3)c2n1,-17%,-13%,-1%,2%,0%,-37%
Cc1ccc2c(c1)sc1nc(=O)n(-c3ccc(Cl)cc3)c(=O)n12,-5%,28%,27%,-6%,29%,9%

# Compound activity deposited in PubChem by National Center for Advancing Translational Sciences (NCATS).
